Bioassay records as filed in PubChem BioAssay.
This is a sample that favours compounds with a hit; in the whole collection about 2.4% have one here.
D2 antag – D2 dopamine receptor (human) antagonism | AID 485344 | actives 2% (n = 340,000) | inhibition, % at 10 µM | P14416 | HEK293 TREx D2 cells, calcium flux, dopamine EC80; in the data active means inhibition above about 30%; inactive means below that, where a call was filed
Target sequence (P14416 whole entry, looked up): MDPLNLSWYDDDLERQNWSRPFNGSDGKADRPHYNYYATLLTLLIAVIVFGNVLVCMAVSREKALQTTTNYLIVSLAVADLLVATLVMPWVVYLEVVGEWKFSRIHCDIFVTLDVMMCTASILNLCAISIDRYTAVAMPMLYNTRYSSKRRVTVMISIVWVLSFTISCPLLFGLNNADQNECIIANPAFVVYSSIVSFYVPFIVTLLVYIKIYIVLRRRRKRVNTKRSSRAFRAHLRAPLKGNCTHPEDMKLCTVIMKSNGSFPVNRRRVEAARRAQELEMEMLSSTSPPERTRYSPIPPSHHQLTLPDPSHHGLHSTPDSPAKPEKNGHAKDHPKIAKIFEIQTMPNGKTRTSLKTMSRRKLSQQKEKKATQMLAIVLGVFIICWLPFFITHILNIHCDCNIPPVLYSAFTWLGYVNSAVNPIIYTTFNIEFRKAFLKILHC
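Antagonism is scored as inhibition of an EC80 dopamine-evoked calcium signal in a force-coupled, tetracycline-inducible HEK293 T-REx D2 line, with compound present 180 s before agonist.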
D2 PAM-1 – positive allosteric modulators of human D2 dopamine receptor | AID 624464 | potentiation, % (concentration not given with the values) | actives 0.23% (n = 360,000) | P14416 | DiscoveRx D2 beta-arrestin cells, luminescence, 90 min; 100% = 57 uM dopamine signal; in the data active means potentiation above about 50%; inconclusive means mostly about 30% to 49%
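PathHunter D2 cells, attached overnight at 37 deg C, received compound in DMSO plus dopamine at EC20 (50 nM final) for 90 min at 37 deg C. Beta-arrestin recruitment was read as luminescence after 1 h with detection reagent at ambient temperature.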
D2 ag-1 – activates the human D2 dopamine receptor. DiscoveRx PathHunter D2 beta-arrestin, luminescence, 90 min; 100% = 57 uM dopamine signal. actives 0.084% (n = 360,000). AID 624465. activation, % (no concentration beside the values); in the data active means activation above about 40%; inconclusive means between about 15% and that limit
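DiscoveRx PathHunter D2 beta-arrestin cells (2,100/well) attached overnight, then compound-stimulated 90 min at 37 C in HBSS/10 mM HEPES/0.1% Tween-20 buffer; beta-galactosidase complementation read by luminescence after 1 h at ambient temperature. Dopamine 57 uM final (EC100) as control.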
D2 PAM-2 – positive allosteric modulators of human D2 dopamine receptor; P14416; HEK293 T-REx D2, calcium flux, EC20 dopamine potentiation; potentiation, % at 10 µM; actives 0.34% (n = 340,000);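 active means potentiation over 3 SD above the plate norm, cut at about 30% in these data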
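Calcium flux readout, no-wash dye, 1 read/s. Inducible HEK293 Trex D2 line, overnight 30 C. Compound alone 180 s (agonist flags), then EC20 dopamine, another 180 s to score potentiation.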
D2 ag-2 – D2 dopamine receptor (human) agonism; HEK293 T-REx D2 cells, calcium flux agonist mode; activation, % at 2 µM; P14416; actives 0.53% (n = 340,000);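 active means activation over 3 SD above normal in the single-dose calcium agonist read, cut at about 30% in these data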
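Tetracycline-induced HEK293 T-REx cells with force-coupled D2 receptor, plated overnight at 30 C, loaded with no-wash calcium dye. After a 10 s baseline, compound was pin-added and calcium flux read kinetically for 180 s; calcium rises flagged agonists.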
Each line names hits and unclear results; the compound was inactive in the other large screens.

Cc1c(Nc2c3ccccc3nc3ccccc23)c(=O)n(-c2ccccc2)n1C	none
COc1cccc(Cn2cnc3c(N)c(C)c(C)cc32)c1	none
CN(C)c1nc2n(c(=O)n1)C(C#N)CS2 (stereo not given)	D2 antag 33
COc1ccc([C@H]2C[C@H](n3cc(-c4ccc(F)cc4)nn3)[C@@H](O)CN2CC2CCCCC2)cc1	none (no result: D2 antag, D2 PAM-2, D2 ag-2)
CCn1cnc2cc(NC(=O)c3ccc(C)cc3)ccc21	D2 antag 32
Cc1ccccc1-c1nc(CN(Cc2c(C)nn(C)c2C)C2CC2)c(C)o1	D2 antag 30
O=C(N/N=C/c1ccc(OC(F)F)cc1)C1=COCCO1	none
O=C(Nc1ccc2c(c1)C(=O)NC2=O)c1ccc(S(=O)(=O)N2CCCC2)cc1	D2 antag 31
CC1CCCCN1C(=O)c1cc(-c2ccc3c(c2)OCO3)on1 (stereo not given)	none
Nc1ncc2c(n1)CCN(c1ccc([N+](=O)[O-])cc1)C2	none (no result: D2 antag, D2 PAM-2, D2 ag-2)
CCn1c(Cc2ccccc2)nnc1SCC(=O)NC(C)(C)C	none
NC(=O)c1ccc(NC(=O)CN2CCOCC2)cc1	none
COc1ccc([N+](=O)[O-])cc1NC(=O)C(C)c1ccccc1 (stereo not given)	D2 antag 32
Cc1ccccc1OCCCCN1CCCCC1	D2 antag 50
Cc1cc(C)c(NC(=O)CCN2C(=O)c3ccccc3Sc3ncccc32)c(C)c1	none (no result: D2 antag, D2 PAM-1, D2 ag-1)
Cc1ccc(OCC(=O)Nc2ccccc2C(=O)OCc2cc(=O)n3c(C)csc3n2)cc1	none (no result: D2 antag, D2 PAM-1, D2 ag-1)
Clc1ccc(-c2cn3c(n2)SCC3)cc1	none
O=C(CSc1nnc2scc(-c3ccccc3)n12)c1ccc2c(c1)OCCO2	D2 antag 30.9
Cc1ccc(NC(=O)COC(=O)c2ccc3c(c2)OCCO3)cc1	none
Cc1ccc(NC(=O)N2CCN(c3nnc(C)c4c(C)n(-c5ccc(Cl)cc5)nc34)CC2)c(C)c1	none (no result: D2 antag, D2 PAM-1, D2 ag-1)
Cn1c(NCC(O)c2ccccc2)nc2c1c(=O)n(Cc1ccc(Cl)cc1)c(=O)n2C (stereo not given)	none
COc1ccc(N2CCN(C(=O)COC(=O)c3cccc(S(=O)(=O)Nc4cccc(C)c4)c3)CC2)cc1	D2 antag 40
CCOc1ccccc1-n1c(SCC(=O)NC)nnc1-c1ccco1	none
CC1CCN(CCCCOc2ccccc2-c2ccccc2)CC1	D2 antag 83.8
COc1cccc2sc3ccc(C#CC4(N)CCCCC4)cc3c(=O)c12	D2 antag 31
CCOc1ccc(-c2cc(C(=O)Nc3cccc(C(F)(F)F)c3)[nH]n2)c(C)c1	none (no result: D2 antag, D2 PAM-2, D2 ag-2)
CCc1nn2c(=O)cc(COC(=O)c3ccco3)nc2s1	none (no result: D2 antag, D2 PAM-1, D2 ag-1)
COc1ccc(-c2nc(CSCC(=O)N3CCN(C)CC3)c(C)o2)cc1OC	D2 antag 40
Cc1csc(NC(=O)C2CC(=O)N(c3ccc(C)c(C)c3)C2)n1 (stereo not given)	D2 antag 50.8
CCOC(=O)C1(CCc2ccccc2)CCN(Cc2nccn2CC)CC1	none
COc1ccc(-c2nnc(NC(=O)c3ccc(S(=O)(=O)N(C)CC4CCCO4)cc3)o2)c(OC)c1 (stereo not given)	none
Cc1ccc(CNC(=O)c2ccc(CS(=O)(=O)c3ccccc3C)o2)cc1	none
CCOC(=O)N1CCC(NCCNC(=O)c2cccc(F)c2)CC1	D2 antag 60
COc1ccc(C)cc1NS(=O)(=O)c1c(C)nc2sc(C)cn2c1=O	none (no result: D2 antag, D2 PAM-1, D2 ag-1)
CCC1CCCCN1C(=O)COc1ccccc1NC(C)=O (stereo not given)	D2 PAM-2 32.2
CSCCC(NS(=O)(=O)c1ccccc1F)C(=O)N1CCCCCC1 (stereo not given)	D2 antag 43.6
Cc1ccc(CNCCCSc2nc(C)cc(C)n2)cc1	D2 antag 63.4
CCOC(=O)c1cnn(-c2ccc(OC)cc2)c1C1CCN(C(=O)OC(C)(C)C)CC1	none (no result: D2 antag, D2 PAM-1, D2 ag-1)
O=C(c1ccc(Oc2ccc([N+](=O)[O-])cc2)cc1)N1CCCCCC1	none
CCn1c(=O)c([N+](=O)[O-])c(NCC(O)c2ccccc2)c2ccccc21 (stereo not given)	none
CN1CCC(N(C)C(=O)COc2ccccc2Cl)CC1	D2 antag 31.1
CC1(CC(=O)N/N=C/c2ccc(OCc3ccc(Cl)cc3Cl)cc2)OCCCO1	none
Cc1ccc(CNc2ncnc3cc(Cl)ccc23)cc1	none
COc1ccc(-c2cn3nc(N4CCC(C(=O)Nc5ccccc5OC)CC4)sc3n2)cc1	none (no result: D2 antag, D2 PAM-1, D2 ag-1, D2 ag-2)
O=C(CCNS(=O)(=O)c1ccc(OC(F)(F)F)cc1)NCCc1c[nH]c2ccccc12	D2 antag 40
COc1ccc(CCn2c(C)nc3c(c(=O)c4ccccc4n3C)c2=O)cc1	D2 antag 49
CCCCNC(=S)N(C)/N=C/c1ccc(F)cc1	D2 antag 90.6
CCC(=O)Nc1cccc(NC(=O)c2ccc(C)cc2Cl)c1	D2 antag 35
CC(C)(C)c1nn(-c2ccccc2)c2[nH]c(=O)c(C=O)cc12	D2 antag 39
Brc1cccc(OCCN2CCCCC2)c1	D2 antag 48
Clc1ccc(OCCCCN2CCc3ccccc3C2)cc1	D2 antag 91.0
C=CCc1ccc(OCC(O)CN2CCC(Cc3ccccc3)CC2)c(OC)c1 (stereo not given)	D2 antag 41
CCN1CCCC1CNC(=O)c1[nH]c2ccc(OC)cc2c1C (stereo not given)	D2 antag 40 (no result: D2 ag-2)
C/C(CCc1ccccc1)=N\NC(=S)NCCc1ccccc1	D2 PAM-2 30.8
O=C(Nc1ccccc1)N1CCCc2ccccc21	D2 PAM-2 47.0
COc1ccc(C2=NN(C(=O)CSc3ncccn3)C(c3ccc(C)cc3)C2)cc1 (stereo not given)	none
O=C(Nc1nc2ccc(F)cc2s1)C1CCN(S(=O)(=O)c2cc([N+](=O)[O-])ccc2Cl)CC1	D2 PAM-1 inconclusive
COC(=O)c1ccc(NC(=O)CSCc2ccccc2C)cc1	D2 antag 35
COCC(C)NC(=O)CCS(=O)(=O)c1nc(-c2ccc(OC)cc2)cc(C(F)(F)F)n1 (stereo not given)	D2 PAM-2 39
CN(C)S(=O)(=O)c1ccc(-c2csc(N/N=C/c3ccc(O)cc3)n2)cc1	D2 PAM-1 57, D2 ag-1 inconclusive
COc1cc2ncc(S(=O)(=O)c3ccccc3)c(N3CCCC(C)C3)c2cc1OC (stereo not given)	none
COc1ccc(NCC(=O)N/N=C/c2c(C)nn(Cc3ccccc3)c2Cl)cc1	D2 antag 31
